Experiment in all cases: DAPPL (digital affinity profiling via proximity ligation, sequencing); 10 mM Tris-HCl pH 7.5, 50 mM NaCl, 1 mM DTT, 4% glycerol, room temperature, 30 min; GST-TFs on glutathione beads, 16-mer random dsDNA library, 0.1% formaldehyde crosslink after washing; high values mean tight binding
The target in one assay is T1, FEV (Homo sapiens, UniProt Q99581 1-238).
T1 sequence: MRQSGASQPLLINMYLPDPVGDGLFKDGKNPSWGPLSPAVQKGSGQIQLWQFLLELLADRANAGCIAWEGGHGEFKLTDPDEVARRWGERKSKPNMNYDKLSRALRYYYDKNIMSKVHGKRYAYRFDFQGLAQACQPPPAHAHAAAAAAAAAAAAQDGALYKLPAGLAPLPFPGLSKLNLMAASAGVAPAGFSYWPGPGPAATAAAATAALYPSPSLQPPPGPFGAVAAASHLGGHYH
The conditions noted are these: protein: recombinant; tags: N-terminal GST; dsDNA, one strand shown. The gist of the method: (§1)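 A tag-only sample was pooled with DNA-barcoded human transcription factors that had been expressed in yeast as GST fusions and captured on glutathione beads. The pools were incubated for 30 min at room temperature with 200 nmole of a random double-stranded 16-mer DNA library in Tris/NaCl/DTT/glycerol buffer, then washed, crosslinked with 0.1% formaldehyde, proximity-ligated (BsaI/T4 ligase, 1 h, 37 °C), PCR-amplified and sequenced on an Illumina NextSeq500. Binding signal is each hexamer's read frequency for a factor divided by its frequency for the tag-only sample.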

The next assay has as its target ETV5 (Homo sapiens, UniProt P41161 1-510). The conditions noted are these: protein: recombinant; tags: N-terminal GST; dsDNA, one strand shown. The gist of the method:
as §1

The target in the next assay is HSF1 (Homo sapiens, UniProt Q00613 1-529). The conditions noted are these: protein: recombinant; tags: N-terminal GST; chain copies: 3; dsDNA, one strand shown. The gist of the method:
as §1

Another assay concerns the target T2, SPIC (Homo sapiens, UniProt Q8N5J4 1-248).
T2 sequence: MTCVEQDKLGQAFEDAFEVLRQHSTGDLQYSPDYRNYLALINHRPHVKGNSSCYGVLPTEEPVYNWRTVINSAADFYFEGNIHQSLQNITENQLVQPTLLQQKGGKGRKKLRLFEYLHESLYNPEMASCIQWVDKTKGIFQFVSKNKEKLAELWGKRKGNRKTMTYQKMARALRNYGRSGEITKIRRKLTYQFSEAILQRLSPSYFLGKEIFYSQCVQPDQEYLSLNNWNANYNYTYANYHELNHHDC
As to conditions: protein: recombinant; tags: N-terminal GST; dsDNA, one strand shown. The gist of the method:
as §1

Another assay addresses ELF4 (Homo sapiens, UniProt Q99607 1-663). As to conditions: protein: recombinant; tags: N-terminal GST; dsDNA, one strand shown. The gist of the method: as §1
The next assay concerns the target T3, ELK4 (Homo sapiens, UniProt P28324-2 1-405).
T3 sequence: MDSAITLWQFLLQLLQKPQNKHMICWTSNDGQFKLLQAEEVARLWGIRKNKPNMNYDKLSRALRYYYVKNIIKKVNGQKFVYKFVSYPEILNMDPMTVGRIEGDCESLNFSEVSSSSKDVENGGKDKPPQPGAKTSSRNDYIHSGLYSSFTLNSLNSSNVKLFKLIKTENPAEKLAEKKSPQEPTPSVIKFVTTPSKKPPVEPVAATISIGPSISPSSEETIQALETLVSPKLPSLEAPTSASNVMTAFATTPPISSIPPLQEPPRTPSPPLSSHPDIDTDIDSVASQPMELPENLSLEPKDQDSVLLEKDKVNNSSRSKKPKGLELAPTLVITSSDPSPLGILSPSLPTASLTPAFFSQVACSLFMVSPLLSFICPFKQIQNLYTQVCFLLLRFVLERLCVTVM
As to conditions: protein: recombinant; tags: N-terminal GST; dsDNA, one strand shown. The method, boiled down: as §1

A further assay has as its target T4, ETV2 (Homo sapiens, UniProt O00321 1-342).
T4 sequence: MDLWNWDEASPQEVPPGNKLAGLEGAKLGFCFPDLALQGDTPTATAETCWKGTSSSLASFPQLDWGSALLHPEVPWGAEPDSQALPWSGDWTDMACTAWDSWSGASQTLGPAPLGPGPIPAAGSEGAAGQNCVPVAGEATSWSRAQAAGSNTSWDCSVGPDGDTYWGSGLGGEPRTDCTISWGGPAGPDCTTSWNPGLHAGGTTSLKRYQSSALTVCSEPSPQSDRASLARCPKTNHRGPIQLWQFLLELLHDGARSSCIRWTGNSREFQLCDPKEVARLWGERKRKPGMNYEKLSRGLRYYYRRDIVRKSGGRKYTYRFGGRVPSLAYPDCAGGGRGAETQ
The conditions noted are these: protein: recombinant; tags: N-terminal GST; dsDNA, one strand shown. The method, boiled down:
as §1

A further assay has as its target T5, ELF3 (Homo sapiens, UniProt P78545 1-371).
T5 sequence: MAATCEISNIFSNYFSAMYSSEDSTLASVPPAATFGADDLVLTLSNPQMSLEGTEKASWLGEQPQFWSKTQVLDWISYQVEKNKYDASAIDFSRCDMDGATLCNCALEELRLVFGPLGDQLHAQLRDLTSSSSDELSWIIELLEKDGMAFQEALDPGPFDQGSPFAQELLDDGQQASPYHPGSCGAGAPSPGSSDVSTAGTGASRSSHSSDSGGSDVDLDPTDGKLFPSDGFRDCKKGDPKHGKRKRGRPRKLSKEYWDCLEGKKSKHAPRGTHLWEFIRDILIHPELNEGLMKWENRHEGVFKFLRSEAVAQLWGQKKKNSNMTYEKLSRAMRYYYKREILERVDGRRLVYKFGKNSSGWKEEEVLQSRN
As to conditions: protein: recombinant; tags: N-terminal GST; dsDNA, one strand shown. The method, boiled down: as §1

For the next assay, the target named is CRX (Homo sapiens, UniProt O43186 1-299). The conditions noted are these: protein: recombinant; tags: N-terminal GST; dsDNA, one strand shown. The method, boiled down: as §1
A further assay addresses ETV1 (Homo sapiens, UniProt P50549 1-477). As to conditions: protein: recombinant; tags: N-terminal GST; dsDNA, one strand shown. The method, boiled down:
as §1

A further assay has as its target T6, ERF (Homo sapiens, UniProt P50548 1-548).
T6 sequence: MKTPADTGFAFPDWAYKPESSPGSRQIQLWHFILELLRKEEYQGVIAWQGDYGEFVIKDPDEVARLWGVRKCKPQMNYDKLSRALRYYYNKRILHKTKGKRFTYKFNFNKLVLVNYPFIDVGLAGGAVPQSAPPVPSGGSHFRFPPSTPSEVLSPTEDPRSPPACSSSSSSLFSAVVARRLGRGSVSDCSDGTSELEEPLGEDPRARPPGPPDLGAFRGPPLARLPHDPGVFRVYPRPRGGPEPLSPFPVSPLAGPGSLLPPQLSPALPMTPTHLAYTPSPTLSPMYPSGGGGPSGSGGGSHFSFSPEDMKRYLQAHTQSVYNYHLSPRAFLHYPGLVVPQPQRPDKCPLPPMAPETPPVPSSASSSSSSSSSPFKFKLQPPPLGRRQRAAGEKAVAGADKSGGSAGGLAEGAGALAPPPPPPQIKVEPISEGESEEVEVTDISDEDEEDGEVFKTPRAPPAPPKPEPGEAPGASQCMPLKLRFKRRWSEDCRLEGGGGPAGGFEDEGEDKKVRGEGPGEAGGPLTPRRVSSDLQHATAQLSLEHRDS
The conditions noted are these: protein: recombinant; tags: N-terminal GST; dsDNA, one strand shown. The gist of the method: as §1

The next assay has as its target T7, ETV3L (Homo sapiens, UniProt Q6ZN32 1-361).
T7 sequence: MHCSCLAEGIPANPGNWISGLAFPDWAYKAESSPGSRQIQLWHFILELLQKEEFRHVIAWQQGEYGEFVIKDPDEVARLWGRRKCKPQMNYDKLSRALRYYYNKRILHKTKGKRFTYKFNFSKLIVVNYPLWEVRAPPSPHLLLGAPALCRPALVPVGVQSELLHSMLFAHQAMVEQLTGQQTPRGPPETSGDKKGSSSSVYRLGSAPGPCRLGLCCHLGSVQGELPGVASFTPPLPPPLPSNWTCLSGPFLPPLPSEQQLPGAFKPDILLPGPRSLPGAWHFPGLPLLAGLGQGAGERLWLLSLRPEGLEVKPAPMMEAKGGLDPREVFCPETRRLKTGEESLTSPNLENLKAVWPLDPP
As to conditions: protein: recombinant; tags: N-terminal GST; dsDNA, one strand shown. The gist of the method:
as §1

Another assay has as its target T8, ETS2 (Homo sapiens, UniProt P15036 1-469).
T8 sequence: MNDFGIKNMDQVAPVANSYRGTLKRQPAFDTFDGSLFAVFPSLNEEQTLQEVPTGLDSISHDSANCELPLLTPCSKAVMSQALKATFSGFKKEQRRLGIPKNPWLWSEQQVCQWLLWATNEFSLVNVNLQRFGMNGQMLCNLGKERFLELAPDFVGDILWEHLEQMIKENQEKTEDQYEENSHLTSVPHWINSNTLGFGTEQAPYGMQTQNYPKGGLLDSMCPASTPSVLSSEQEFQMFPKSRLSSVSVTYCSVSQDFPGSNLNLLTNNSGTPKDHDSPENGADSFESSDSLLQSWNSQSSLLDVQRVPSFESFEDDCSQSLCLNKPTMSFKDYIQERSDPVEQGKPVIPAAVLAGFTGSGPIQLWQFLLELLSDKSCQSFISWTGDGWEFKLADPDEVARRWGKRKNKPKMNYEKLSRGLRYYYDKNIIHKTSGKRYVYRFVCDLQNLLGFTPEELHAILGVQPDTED
As to conditions: protein: recombinant; tags: N-terminal GST; dsDNA, one strand shown. The method, boiled down:
as §1

In a further assay the target is T9, SPDEF (Homo sapiens, UniProt O95238 1-335).
T9 sequence: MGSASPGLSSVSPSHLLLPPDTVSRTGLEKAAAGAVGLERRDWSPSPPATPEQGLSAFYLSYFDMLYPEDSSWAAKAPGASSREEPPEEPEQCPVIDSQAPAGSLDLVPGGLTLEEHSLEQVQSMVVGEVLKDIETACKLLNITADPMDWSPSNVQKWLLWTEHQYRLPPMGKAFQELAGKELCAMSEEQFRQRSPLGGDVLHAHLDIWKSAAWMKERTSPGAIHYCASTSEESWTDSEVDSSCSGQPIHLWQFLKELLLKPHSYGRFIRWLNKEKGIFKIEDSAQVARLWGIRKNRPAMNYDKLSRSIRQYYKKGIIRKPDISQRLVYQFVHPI
The conditions noted are these: protein: recombinant; tags: N-terminal GST; dsDNA, one strand shown. The gist of the method:
as §1

Another assay addresses T10, ETV7 (Homo sapiens, UniProt Q9Y603 1-341).
T10 sequence: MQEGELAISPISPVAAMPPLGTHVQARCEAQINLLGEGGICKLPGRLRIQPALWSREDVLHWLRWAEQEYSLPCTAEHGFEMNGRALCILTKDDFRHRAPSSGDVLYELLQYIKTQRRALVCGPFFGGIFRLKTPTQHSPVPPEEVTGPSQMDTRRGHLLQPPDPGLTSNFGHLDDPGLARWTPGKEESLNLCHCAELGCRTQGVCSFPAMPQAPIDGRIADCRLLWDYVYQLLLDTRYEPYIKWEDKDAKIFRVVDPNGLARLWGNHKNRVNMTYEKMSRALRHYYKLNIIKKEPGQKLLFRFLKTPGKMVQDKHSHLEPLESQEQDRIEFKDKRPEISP
As to conditions: protein: recombinant; tags: N-terminal GST; dsDNA, one strand shown. The gist of the method:
as §1

The target of the next assay is T11, ELF5 (Homo sapiens, UniProt Q9UKW6-2 1-255).
T11 sequence: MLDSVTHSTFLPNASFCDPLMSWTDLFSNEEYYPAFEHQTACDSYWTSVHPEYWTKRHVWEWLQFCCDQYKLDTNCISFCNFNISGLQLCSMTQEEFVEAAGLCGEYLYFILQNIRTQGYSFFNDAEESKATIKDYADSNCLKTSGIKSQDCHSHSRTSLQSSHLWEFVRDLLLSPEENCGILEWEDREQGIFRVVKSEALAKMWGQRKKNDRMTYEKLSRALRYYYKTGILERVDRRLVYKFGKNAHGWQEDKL
As to conditions: protein: recombinant; tags: N-terminal GST; dsDNA, one strand shown. The gist of the method:
as §1

A further assay has as its target T12, ETV3 (Homo sapiens, UniProt P41162-2 1-143).
T12 sequence: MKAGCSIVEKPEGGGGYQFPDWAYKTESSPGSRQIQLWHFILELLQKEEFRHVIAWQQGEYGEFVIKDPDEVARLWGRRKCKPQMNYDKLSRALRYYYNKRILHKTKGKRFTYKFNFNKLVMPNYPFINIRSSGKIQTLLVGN
As to conditions: protein: recombinant; tags: N-terminal GST; dsDNA, one strand shown. The gist of the method:
as §1

Another assay addresses ETV6 (Homo sapiens, UniProt P41212 1-452). As to conditions: protein: recombinant; tags: N-terminal GST; dsDNA, one strand shown. The gist of the method:
as §1

Chain of ETV1 (P50549 whole entry): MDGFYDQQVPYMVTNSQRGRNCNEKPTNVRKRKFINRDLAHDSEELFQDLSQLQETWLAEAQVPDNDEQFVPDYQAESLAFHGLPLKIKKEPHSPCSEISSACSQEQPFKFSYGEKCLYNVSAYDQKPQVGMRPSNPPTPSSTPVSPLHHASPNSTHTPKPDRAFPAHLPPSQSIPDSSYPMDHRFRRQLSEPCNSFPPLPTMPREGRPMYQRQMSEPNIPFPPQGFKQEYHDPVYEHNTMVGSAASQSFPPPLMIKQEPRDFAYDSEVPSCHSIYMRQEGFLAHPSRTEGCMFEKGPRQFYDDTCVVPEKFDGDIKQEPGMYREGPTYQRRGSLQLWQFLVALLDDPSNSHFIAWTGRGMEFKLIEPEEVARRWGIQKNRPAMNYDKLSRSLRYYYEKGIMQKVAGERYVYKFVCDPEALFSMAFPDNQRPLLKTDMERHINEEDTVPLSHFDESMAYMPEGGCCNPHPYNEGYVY
Chain of ETV5 (P41161 whole entry): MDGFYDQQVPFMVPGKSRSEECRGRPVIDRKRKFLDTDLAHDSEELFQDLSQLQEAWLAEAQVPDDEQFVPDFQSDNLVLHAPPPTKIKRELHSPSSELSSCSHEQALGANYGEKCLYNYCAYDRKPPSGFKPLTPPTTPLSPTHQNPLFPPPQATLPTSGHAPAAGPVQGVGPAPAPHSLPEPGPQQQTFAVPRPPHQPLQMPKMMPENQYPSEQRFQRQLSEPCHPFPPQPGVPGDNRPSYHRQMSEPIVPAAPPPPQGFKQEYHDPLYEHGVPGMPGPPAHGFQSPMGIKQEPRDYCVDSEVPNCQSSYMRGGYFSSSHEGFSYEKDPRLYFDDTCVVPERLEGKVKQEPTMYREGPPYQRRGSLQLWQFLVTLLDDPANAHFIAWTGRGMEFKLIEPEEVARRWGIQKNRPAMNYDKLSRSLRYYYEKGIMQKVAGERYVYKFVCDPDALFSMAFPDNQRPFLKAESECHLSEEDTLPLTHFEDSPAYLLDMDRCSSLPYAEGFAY
Chain of CRX (O43186 whole entry): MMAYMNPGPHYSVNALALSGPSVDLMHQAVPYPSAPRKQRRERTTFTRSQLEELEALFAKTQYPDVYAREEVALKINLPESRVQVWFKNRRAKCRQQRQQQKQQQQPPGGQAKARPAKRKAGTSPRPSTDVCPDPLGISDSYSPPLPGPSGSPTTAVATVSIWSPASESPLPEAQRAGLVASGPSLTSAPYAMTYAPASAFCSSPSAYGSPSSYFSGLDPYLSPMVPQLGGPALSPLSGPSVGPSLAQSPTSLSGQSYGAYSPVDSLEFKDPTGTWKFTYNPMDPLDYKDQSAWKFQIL
Chain of ELF4 (Q99607 whole entry): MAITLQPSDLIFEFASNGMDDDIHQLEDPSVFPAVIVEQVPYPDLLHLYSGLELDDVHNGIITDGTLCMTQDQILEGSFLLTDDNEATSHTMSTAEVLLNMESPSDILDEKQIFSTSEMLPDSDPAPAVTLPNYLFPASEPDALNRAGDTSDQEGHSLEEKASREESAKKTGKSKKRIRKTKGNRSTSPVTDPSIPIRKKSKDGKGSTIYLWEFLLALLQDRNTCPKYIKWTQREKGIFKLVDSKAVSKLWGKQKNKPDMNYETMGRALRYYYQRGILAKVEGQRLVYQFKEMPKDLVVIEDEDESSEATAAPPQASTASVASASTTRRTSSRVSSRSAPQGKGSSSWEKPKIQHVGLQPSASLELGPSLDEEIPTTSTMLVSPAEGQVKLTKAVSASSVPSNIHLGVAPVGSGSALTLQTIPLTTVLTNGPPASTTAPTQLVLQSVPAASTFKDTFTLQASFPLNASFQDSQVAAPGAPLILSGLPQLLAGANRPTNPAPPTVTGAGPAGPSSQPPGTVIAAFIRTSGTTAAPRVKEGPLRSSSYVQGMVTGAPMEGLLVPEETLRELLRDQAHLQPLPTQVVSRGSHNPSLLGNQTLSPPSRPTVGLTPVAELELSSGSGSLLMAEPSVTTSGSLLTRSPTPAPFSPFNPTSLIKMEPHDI
Chain of HSF1 (Q00613 whole entry): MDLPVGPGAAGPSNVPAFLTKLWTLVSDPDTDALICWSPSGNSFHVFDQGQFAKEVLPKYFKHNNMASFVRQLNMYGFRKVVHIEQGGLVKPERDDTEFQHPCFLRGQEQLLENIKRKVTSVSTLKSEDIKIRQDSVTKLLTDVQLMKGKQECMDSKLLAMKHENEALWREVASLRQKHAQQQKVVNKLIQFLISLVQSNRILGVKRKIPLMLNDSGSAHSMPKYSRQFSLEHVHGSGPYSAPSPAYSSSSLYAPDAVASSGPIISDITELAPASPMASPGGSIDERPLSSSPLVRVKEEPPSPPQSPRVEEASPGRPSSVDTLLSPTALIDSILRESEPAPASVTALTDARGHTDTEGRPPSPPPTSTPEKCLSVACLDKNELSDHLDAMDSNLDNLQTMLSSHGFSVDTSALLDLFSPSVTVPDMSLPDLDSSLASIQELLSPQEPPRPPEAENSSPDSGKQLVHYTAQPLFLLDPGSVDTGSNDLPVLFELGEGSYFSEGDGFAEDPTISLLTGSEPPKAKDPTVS
Chain of ETV6 (P41212 whole entry): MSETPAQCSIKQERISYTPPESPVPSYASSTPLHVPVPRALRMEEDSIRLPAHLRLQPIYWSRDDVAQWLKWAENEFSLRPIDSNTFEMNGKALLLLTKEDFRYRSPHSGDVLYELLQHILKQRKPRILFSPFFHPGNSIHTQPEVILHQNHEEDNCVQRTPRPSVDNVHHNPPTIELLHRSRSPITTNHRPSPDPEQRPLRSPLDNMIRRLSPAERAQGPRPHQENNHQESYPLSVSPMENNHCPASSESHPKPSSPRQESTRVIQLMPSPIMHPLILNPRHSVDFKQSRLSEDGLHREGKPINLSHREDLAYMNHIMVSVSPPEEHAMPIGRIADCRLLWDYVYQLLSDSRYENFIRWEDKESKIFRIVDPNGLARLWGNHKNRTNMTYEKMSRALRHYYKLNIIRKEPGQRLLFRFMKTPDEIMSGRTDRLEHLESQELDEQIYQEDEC

In the case of AGCAAT, the binding signal in the assay with FEV is 1.08 fold enrichment (6-mer frequency, TF over GST control); with ETV5 it was 1.14 fold enrichment (6-mer frequency, TF over GST control); with HSF1, 1.1 fold enrichment (6-mer frequency, TF over GST control); with SPIC, 1.05 fold enrichment (6-mer frequency, TF over GST control); with ELF4, 1.2 fold enrichment (6-mer frequency, TF over GST control); with ELK4, 1.14 fold enrichment (6-mer frequency, TF over GST control). Further, the binding signal in the assay with ETV2 was 1.14 fold enrichment (6-mer frequency, TF over GST control); in the assay with ELF3, 1.13 fold enrichment (6-mer frequency, TF over GST control); with CRX it was 1.06 fold enrichment (6-mer frequency, TF over GST control); with ETV1 it was 1.09 fold enrichment (6-mer frequency, TF over GST control); with ERF, 1.1 fold enrichment (6-mer frequency, TF over GST control); in the assay with ETV3L, 1.03 fold enrichment (6-mer frequency, TF over GST control). Also, the binding signal was 1.1 fold enrichment (6-mer frequency, TF over GST control) in the assay with ETS2; 1.04 fold enrichment (6-mer frequency, TF over GST control) with SPDEF; 1.25 fold enrichment (6-mer frequency, TF over GST control) in the assay with ETV7; 1.08 fold enrichment (6-mer frequency, TF over GST control) in the assay with ELF5; 1.18 fold enrichment (6-mer frequency, TF over GST control) in the assay with ETV3; 1.14 fold enrichment (6-mer frequency, TF over GST control) in the assay with ETV6.
